In the supplement of paper PMC10849652:
About 7,900 targets were measured; listed, in parts, are those with a hit and a random draw of the rest. About 0.6% of all pairs of compound and target were hits.

The targets below were run with C#Cc1cccc(Nc2ncnc3cc(OCCOC)c(OCCOC)cc23)c1 [erlotinib] (assay: log2 fold change, soluble protein after heating vs DMSO (PISA); higher = thermal stabilisation; K562 cells, 10 uM, 30 min; active = over 0.2 and 3.5 SD of the protein, either way, in both replicates (recomputed)).
Method in brief: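 K562 cells at 2×10^6 cells/mL were exposed to 10 μM compound for 30 min, then aliquots were heated for 3 min across 48°C-58°C, pooled, and extracted in PBS containing 0.5% NP-40 at 4°C. The supernatant after 21,000xg for 90 min was taken as soluble protein and measured by TMTpro 16plex LC-MS/MS with channel sums equalised. Thermal stability is reported relative to control samples, with values from duplicates. Fold changes are given on a log2 scale.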

Chain of UniProt Q9P0T7 (Q9P0T7 whole entry, looked up): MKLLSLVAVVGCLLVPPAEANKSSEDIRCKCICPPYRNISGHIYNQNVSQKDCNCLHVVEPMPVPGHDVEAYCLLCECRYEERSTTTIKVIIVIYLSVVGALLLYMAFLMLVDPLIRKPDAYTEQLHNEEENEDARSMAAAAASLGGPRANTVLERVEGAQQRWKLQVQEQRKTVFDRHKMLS
Chain of UniProt A6NHL2 (A6NHL2 whole entry, looked up): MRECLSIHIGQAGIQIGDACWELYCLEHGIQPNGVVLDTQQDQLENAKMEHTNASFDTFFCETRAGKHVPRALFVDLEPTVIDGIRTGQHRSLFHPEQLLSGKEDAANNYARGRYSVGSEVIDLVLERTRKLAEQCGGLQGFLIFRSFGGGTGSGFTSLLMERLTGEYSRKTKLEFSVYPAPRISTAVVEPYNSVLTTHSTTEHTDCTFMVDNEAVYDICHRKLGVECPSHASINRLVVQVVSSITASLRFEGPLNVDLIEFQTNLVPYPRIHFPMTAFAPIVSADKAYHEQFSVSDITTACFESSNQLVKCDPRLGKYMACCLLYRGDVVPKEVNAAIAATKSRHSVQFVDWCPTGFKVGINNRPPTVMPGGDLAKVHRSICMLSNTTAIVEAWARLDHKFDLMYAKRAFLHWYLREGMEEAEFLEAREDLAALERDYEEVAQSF
Chain of UniProt Q9UL33 (Q9UL33 whole entry, looked up): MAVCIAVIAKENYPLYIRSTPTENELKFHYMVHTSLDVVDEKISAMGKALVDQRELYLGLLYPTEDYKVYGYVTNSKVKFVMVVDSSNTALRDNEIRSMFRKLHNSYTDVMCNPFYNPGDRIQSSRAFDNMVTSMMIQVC
Chain of UniProt O95379 (O95379 whole entry, looked up): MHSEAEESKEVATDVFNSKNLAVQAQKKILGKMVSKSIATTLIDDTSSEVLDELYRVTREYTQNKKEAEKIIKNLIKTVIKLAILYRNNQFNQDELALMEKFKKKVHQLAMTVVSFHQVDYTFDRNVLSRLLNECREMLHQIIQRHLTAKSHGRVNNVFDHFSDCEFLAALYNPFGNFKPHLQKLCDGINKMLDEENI
Chain of UniProt O75674 (O75674 whole entry, looked up): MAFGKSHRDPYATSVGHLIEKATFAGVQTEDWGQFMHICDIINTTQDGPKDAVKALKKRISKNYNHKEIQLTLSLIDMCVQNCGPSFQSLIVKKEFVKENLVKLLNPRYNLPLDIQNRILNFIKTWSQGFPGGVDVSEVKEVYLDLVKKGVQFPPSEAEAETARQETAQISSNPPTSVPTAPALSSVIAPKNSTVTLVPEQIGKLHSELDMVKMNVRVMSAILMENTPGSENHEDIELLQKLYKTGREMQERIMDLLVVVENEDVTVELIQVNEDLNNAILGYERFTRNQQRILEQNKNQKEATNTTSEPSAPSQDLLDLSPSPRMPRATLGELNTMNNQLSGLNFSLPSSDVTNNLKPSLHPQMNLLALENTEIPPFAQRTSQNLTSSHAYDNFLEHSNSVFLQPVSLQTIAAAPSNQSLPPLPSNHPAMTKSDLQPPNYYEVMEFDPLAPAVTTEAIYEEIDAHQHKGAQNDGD
Chain of UniProt O94967 (O94967 whole entry, looked up): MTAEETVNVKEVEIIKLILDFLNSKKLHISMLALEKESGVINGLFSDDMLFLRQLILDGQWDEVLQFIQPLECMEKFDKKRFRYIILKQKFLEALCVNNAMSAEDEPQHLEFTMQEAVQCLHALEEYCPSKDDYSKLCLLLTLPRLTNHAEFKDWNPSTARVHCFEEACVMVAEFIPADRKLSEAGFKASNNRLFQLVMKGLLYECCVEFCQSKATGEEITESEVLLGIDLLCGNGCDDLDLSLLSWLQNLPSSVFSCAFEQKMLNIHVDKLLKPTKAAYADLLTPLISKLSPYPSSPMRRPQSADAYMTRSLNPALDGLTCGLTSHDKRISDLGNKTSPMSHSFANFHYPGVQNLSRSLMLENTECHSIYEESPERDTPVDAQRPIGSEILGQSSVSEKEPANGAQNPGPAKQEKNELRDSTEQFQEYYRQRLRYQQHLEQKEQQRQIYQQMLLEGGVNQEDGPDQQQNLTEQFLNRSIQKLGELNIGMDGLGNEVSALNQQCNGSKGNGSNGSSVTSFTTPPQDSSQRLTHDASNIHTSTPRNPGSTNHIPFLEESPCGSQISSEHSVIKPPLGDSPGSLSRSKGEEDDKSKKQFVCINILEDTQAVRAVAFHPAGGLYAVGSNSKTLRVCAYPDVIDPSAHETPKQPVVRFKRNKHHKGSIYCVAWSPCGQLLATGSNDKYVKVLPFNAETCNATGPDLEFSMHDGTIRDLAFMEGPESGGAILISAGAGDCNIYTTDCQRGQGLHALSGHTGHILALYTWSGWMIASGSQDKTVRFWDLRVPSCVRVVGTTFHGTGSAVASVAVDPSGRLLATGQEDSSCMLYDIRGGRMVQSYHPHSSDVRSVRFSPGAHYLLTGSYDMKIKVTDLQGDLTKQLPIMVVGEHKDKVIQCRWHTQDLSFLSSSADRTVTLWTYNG
Chain of UniProt Q9UHP3 (Q9UHP3 whole entry, looked up): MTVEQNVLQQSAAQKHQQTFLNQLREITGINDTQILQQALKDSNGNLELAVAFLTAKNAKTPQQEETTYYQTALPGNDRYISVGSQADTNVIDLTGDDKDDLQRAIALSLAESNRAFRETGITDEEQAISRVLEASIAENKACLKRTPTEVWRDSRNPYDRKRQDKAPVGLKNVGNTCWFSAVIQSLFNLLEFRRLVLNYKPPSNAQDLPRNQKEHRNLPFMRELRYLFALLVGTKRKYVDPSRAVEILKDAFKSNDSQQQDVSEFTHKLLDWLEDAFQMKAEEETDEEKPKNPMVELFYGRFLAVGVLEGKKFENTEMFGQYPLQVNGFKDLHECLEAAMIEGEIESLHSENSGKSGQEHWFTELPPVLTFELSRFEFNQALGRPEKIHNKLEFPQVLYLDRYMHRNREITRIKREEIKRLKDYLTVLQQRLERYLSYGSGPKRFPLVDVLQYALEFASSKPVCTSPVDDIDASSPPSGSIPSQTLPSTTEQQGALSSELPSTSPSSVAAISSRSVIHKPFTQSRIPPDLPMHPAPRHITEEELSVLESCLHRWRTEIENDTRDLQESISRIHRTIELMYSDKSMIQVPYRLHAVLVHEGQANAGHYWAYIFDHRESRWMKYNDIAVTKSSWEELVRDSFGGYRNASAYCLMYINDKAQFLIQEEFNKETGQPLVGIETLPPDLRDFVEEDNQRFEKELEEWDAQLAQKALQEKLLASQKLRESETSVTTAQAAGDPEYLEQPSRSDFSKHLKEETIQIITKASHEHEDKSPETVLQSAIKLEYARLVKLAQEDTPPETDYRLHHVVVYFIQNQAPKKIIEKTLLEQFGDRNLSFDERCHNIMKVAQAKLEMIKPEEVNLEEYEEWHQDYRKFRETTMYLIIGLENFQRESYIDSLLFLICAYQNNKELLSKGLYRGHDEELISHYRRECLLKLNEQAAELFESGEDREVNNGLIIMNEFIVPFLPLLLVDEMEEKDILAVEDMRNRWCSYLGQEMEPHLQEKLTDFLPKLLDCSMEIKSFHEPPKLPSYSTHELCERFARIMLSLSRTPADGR
Chain of UniProt Q9HAD4 (Q9HAD4 whole entry, looked up): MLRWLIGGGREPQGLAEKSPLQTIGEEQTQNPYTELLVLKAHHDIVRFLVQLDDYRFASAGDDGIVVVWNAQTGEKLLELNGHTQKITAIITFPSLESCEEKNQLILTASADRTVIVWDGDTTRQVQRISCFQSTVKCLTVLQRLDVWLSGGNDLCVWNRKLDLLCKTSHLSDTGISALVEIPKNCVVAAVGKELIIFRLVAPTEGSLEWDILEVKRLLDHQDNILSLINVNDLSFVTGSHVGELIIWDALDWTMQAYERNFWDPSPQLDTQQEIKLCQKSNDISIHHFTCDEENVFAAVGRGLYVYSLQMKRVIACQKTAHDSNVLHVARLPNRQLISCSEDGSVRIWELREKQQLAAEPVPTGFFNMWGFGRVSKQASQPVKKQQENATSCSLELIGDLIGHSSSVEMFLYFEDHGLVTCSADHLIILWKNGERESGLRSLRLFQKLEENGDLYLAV
Chain of UniProt Q01081 (Q01081 whole entry, looked up): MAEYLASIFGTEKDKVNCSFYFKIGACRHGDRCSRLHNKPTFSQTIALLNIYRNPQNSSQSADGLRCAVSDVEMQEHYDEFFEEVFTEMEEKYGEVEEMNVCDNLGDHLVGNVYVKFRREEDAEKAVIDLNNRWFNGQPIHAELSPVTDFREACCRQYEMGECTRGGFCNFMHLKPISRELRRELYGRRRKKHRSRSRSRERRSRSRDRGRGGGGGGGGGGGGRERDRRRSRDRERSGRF
Chain of UniProt P30291 (P30291 whole entry, looked up): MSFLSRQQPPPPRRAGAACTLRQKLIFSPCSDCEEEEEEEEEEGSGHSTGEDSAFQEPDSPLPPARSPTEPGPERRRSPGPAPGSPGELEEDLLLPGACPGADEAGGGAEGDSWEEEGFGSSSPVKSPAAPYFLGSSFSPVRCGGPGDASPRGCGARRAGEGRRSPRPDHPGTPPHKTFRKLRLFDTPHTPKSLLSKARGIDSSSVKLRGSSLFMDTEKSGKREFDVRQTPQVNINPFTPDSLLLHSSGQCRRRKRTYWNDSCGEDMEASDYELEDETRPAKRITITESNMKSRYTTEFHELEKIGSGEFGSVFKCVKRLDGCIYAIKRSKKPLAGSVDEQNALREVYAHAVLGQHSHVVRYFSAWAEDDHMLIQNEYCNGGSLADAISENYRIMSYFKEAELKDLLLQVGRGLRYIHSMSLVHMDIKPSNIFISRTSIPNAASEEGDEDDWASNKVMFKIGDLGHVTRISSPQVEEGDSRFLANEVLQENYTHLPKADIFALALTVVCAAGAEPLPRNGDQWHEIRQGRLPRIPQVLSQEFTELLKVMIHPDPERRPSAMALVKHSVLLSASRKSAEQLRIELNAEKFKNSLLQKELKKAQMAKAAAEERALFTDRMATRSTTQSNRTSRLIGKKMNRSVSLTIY
Chain of UniProt Q5BJH2 (Q5BJH2 whole entry, looked up): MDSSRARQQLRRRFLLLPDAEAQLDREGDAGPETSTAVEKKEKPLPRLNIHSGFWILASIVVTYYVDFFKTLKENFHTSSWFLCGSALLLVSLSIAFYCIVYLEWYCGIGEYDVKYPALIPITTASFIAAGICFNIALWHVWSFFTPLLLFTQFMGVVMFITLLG

log2 fold change, inactive:
TMEM223 (UniProt A0PJW6) 0.005
USP25 isoform 3 (UniProt Q9UHP3) 0.007
VPS41 (UniProt P49754) -0.022
WDR47 (UniProt O94967) 0.038
TMEM128 (UniProt Q5BJH2) -0.048
WDR41 (UniProt Q9HAD4) 0.039
TMEM9 (UniProt Q9P0T7) 0.014
VPS51 (UniProt Q9UID3) -0.003
TYW1 (UniProt Q9NV66) -0.045
TUBAL3 (UniProt A6NHL2) 0.092
TOM1L1 (UniProt O75674) 0.019
TPR (UniProt P12270) -0.113
TP53BP1 isoform 2 (UniProt Q12888) -0.011
TRAPPC2L (UniProt Q9UL33) 0.193
U2AF1 isoform 2 (UniProt Q01081) 0.015
TMEM9B (UniProt Q9NQ34) 0.062
VPS37A (UniProt Q8NEZ2) 0.127
WEE1 (UniProt P30291) 0.029
TNFAIP8 isoform 4 (UniProt O95379) 0.019
UBAP2L isoform 5 (UniProt Q14157) 0.057
WDR43 (UniProt Q15061) 0.001
UFD1 isoform 1 (UniProt Q92890) 0.001
